Compound activity deposited in PubChem BioAssay by National Center for Advancing Translational Sciences (NCATS).
In the library only some 8% were active in any assay of this set; here they are far more common.
HCV inhibitor: qHTS Assay for Inhibitors of Hepatitis C Virus (HCV); Huh7.5.1 HCVcc-Cre infection, luciferase reporter, 44 h; Potency, µM (doses to about 41.8 µM), without a hit: at the top dose activity change, negative = inhibition, most hits filed as inhibitors; 340,000 compounds, 3.4% hits; AID 651820, 2012; active = well fitted inhibition curve with a large enough effect; inconclusive = small, poorly fitted or top-dose-only effect, or another doubt; inactive = no such curve, though single readings can be large or run the other way; also: potency is read from the fitted curve at half-maximal effect; % is scaled to controls: 0 for no effect and ±100 for the full control effect
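Whole-lifecycle infectious HCVcc-Cre system; cells 1,000/well, compound then virus (~0.5 moi) added 4 h after plating, 44 h culture. Luciferase read 15 sec following 15 min substrate incubation, room temp.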
LASV entry inh: qHTS for Inhibitors of binding or entry into cells for Lassa Virus | Lassa virus pseudotype entry inhibition, cell reporter | Potency, µM (top dose mostly 37.9 µM), without a hit: top-dose activity change, negative = inhibition, most hits filed as inhibitors | 300,000 compounds, 1.2% hits; calls by dose curve; tested in HEK293 cells; also: potency is read from the fitted curve at half-maximal effect; % is scaled to controls: 0 for no effect and ±100 for the full control effect; nearly all actives have a fitted effect of over 50% in size
MARV entry inh: qHTS for inhibitors of binding or entry into cells for Marburg Virus; Marburg virus pseudotyped entry inhibition, cell reporter; Potency, µM (titrated, usually from 37.8 µM), for the others: at the top dose activity change, negative = inhibition, usual class: inhibitors; 300,000 compounds, 1.8% hits; calls by dose curve; tested in HEK293 cells; also: potency is read from the fitted curve at half-maximal effect; % is scaled to controls: 0 for no effect and ±100 for the full control effect
HCMV inh: qHTS Assay for inhibitors of the human cytomegalovirus (HCMV); HFF cells, HCMV-luciferase reporter, 72 h; hits give low values; activity change, negative = inhibition, % at 57.5 µM; 410,000 compounds, 4.5% hits; in the data active = activity change below about -60%; inconclusive = no clear call, values can overlap the other calls; inactive = above about -39%; also: % is scaled to controls: 0 for no effect and ±100 for the full control effect
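Luciferase read-out from HCMV-luciferase-infected HFFs (MOI 1 PFU/cell) 72 h post infection at 37C; compounds added after 16 h cell attachment; activity normalized between buffer-only basal and Salinomycin (10uM) inhibitor controls.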
FMDV inh: High Throughput Screening for Foot and Mouth Disease Virus Antivirals | FMDV antiviral cell-based qHTS | Potency, µM (doses to about 57.9 µM), without a hit: at the highest dose activity change, negative = inhibition, most hits filed as inhibitors | 410,000 compounds, 1.2% hits | AID 1159524, 2015; calls by dose curve; tested in HEK293T cells; also: read-out not given here; potency is read from the fitted curve at half-maximal effect; % is scaled to controls: 0 for no effect and ±100 for the full control effect; nearly all actives have a fitted effect of over 45% in size
SARS PLpro yeast: qHTS of Yeast-based Assay for SARS-CoV PLP. S. cerevisiae expressing SARS-CoV PLpro, growth rescue. Potency, µM (highest dose often 32.9 µM), without a hit: at the top dose activity, positive = growth rescue, usual class: activators. 330,000 compounds, 0.19% hits. AID 485353, 2010; calls by dose curve; also: potency is read from the fitted curve at half-maximal effect; 0% is about no effect; nearly all actives have a fitted effect of over 55% in size
Starred values were filed as active, the others as inactive; ? = inconclusive; . = not tested or not shown; + = active, no number; ! = not active in a repeat; [ ] = remark or other dose.

SMILES	HCV inhibitor	LASV entry inh	MARV entry inh	HCMV inh	FMDV inh	SARS PLpro yeast
Cc1cccc(NC(=O)CN2C(=O)C3(SCC(=O)N3c3ccccc3)c3ccccc32)c1 (stereo not given)	.	31%[46.1 µM]	.	23	-4%	.
O=c1cc(CSc2ccccc2)nc(-c2ccccc2)[nH]1	-3%	1%	-2%[46.1 µM]	-105*	-10%	1%
COc1ccc(CCNC(=O)c2cc(Nc3cc(C)cc(C)c3)nc3ccccc23)cc1OC	.	-7%[46.1 µM]	?	?	-2%	.
Cc1ccc(-n2ncc3c(N(C)Cc4ccccc4)ncnc32)cc1	.	1%[46.1 µM]	.	-36	-34%	.
CCOc1ccccc1C(=O)Nc1ccc2nc3c(c(Nc4ccc(OC)c(OC)c4)c2c1)CCCC3	.	10µM*	?	-103*	?	.
COc1ccc(NCC(=O)N/N=C/c2c(C)nn(Cc3ccccc3)c2Cl)cc1	-22%	7.9µM*	?	-24	-21%	-5%
COc1ccc(C(=O)NCC(=O)N2CCN(c3ccc(F)cc3)CC2)cc1	8%	6%[46.1 µM]	-2%[46.1 µM]	-64*	1%	1%
CC1CCN(C(c2ccc(F)cc2)c2sc3nc(-c4ccco4)nn3c2O)CC1 (stereo not given)	.	-22%[46.1 µM]	.	-17	12%	.
COc1cccc(/C=N/NC(=O)c2cc(-c3ccccn3)nc3ccccc23)c1O	4µM*	?	?	-63*	3%	-6%
CCOc1ccc(S(=O)(=O)NCC(c2ccc(N(C)C)cc2)N2CCCC2)cc1 (stereo not given)	.	-2%[46.1 µM]	.	-20	-13%	.
CCc1nc(SCC(=O)N2c3ccccc3CC2C)c2c(C)c(C)sc2n1 (stereo not given)	13µM*	1.5µM*	0.92µM*	-38	.	0%
CCn1nc(C)c(NS(=O)(=O)c2ccc(C)cc2)c1C	?	-34%	?	-74*	-22%	-1%
C=CCOc1ccc(Br)cc1/C=C1/SC(=Nc2ccc(C(=O)O)cc2)NC1=O	7%	.	.	-15	2%	2%
COc1cc(CN(C(=O)COc2ccccc2)c2ccccn2)cc(OC)c1OC	.	0%[46.1 µM]	0%[46.1 µM]	-4	-4%	.
CCN(CC)c1ccc(/C=C(/C#N)c2nc3ccc(C)cc3[nH]2)c(OC(C)C)c1	2.8µM*	?	?	?	7%	-2%
COc1cc2ncc3c(-c4ccccc4)nn(-c4ccc(C)cc4)c3c2cc1OC	.	3%[46.1 µM]	.	15	0%	.
COc1ccc(S(=O)(=O)N(C)c2ccc(C(=O)NCc3ccco3)cc2)cc1	2%	-21%	-13%	-26	-1%	2%
CCOC(=O)c1cccc(NS(=O)(=O)c2ccc(NC(C)=O)cc2)c1	2%	-20%	-3%	-88*	-23%	1%
CCOC(=O)c1c(NC(=O)CSc2nc3cccnc3n2C)sc(C(C)=O)c1C	?	-10%	10µM*	.	28µM*	-5%
CC1CCN(S(=O)(=O)c2ccc3c(ccc(=O)n3CC(=O)NCc3ccccc3)c2)CC1	.	15%[46.1 µM]	.	10	-13%	.
CCCS(=O)(=O)c1ncc(Cl)c(C(=O)Nc2ccc(S(=O)(=O)Nc3ncccn3)cc2)n1	17%	.	.	-20	-10%	6%
CC1CCN(c2ccc3c(c2)S(=O)(=O)c2cccc(C(=O)NC4CC4)c2C3=O)CC1	-8%	.	.	-62*	21%	8%
Cc1ccc(CN2CCOc3ccc(C(C)(O)COc4ccccc4)cc3C2)o1 (stereo not given)	.	.	.	.	-9%	.
N#Cc1ccc(-c2ccc(OCC(O)Cn3nnc4ccccc43)cc2)cc1 (stereo not given)	?	1%	?	-37	28µM*	-37%
Cc1ccc(OCc2nnc(NC(=O)c3ccco3)s2)c(C)c1	21%	3%	24%	-105*	.	-1%
SMILES	HCV inhibitor	LASV entry inh	MARV entry inh	HCMV inh	FMDV inh	SARS PLpro yeast
Clc1ccc(-c2c[n+](Cc3cccc(Cl)c3)c3n2CCC3)cc1	-5%	-1%	1%	-94*	-12%	0%
Cc1ccc(S(=O)(=O)CCc2nc3ccccc3[nH]2)cc1	-1%	?	3%[46.1 µM]	-69*	5%	0%
CCN(C(=O)C1CCN(S(=O)(=O)c2c(C)noc2/C=C/c2ccc(C)cc2)CC1)c1cccc(C)c1	.	-27%[46.1 µM]	.	4	-22%	.
O=C(c1ccoc1)N1CCN(c2cc(-c3cccc(F)c3)nc3cc(-c4cccc(Cl)c4)nn23)CC1	.	.	.	-82*	?	.
COc1ccc2c(c1)O[C@H](c1cccc(C(F)(F)F)c1)[C@@H](O)C2=O	.	.	-33%[14.2 µM]	.	.	.
O=S(=O)(NCC1CN(S(=O)(=O)c2c(F)cccc2F)C1)c1ccc2c(c1)OCCO2	.	.	.	-62*	10%	-8%
CC(C)CCn1c(=O)c2ccccc2n2c(CCl)nnc12	?	?	?	15	32µM*	1%
CN(CC(=O)Nc1ccc(Cl)c(C(F)(F)F)c1)C(=O)c1cc(-c2ccncc2)nc2ccccc12	?	-17%[46.1 µM]	?	-33	28µM*	-3%
CCOC(=O)COc1ccc(S(=O)(=O)N2CCN(C(=O)OCC)CC2)cc1	12%	-2%	-8%	17	-9%	-15%
CSC[C@@H]1NC(=S)N(c2ccc(C)cc2)C1=O	32%	8%	-25%	0	11µM*	-24%
COc1cc2c(cc1NS(=O)(=O)c1cccc(C#N)c1)n(C)c(=O)n2C	.	5%[46.1 µM]	.	10	-15%	.
Cc1oc2ncn(CC(C)C)c(=O)c2c1C(=O)NCCCN1CCCCC1C (stereo not given)	.	15%[46.1 µM]	.	6	0%	.
Cc1ccc(-c2cc(C(F)(F)F)nc(SCC(=O)c3cccc([N+](=O)[O-])c3)n2)cc1	?	5%	-5%	-34	.	-5%
Cc1cc(=O)n2c3ccccc3n(CC(O)CN3CCN(Cc4ccccc4)CC3)c2c1C#N (stereo not given)	?	.	.	-68*	-26%	0%
O=C(O)c1cc(Oc2ccc([N+](=O)[O-])cc2)cc(Oc2ccc([N+](=O)[O-])cc2)c1	.	.	.	.	0%	.
COc1ccc(N2CCN(C(=O)CSc3ncnc4c3cnn4-c3ccccc3C)CC2)cc1	2%	1%	16%	-15	?	4%
COC(=O)c1c(C)[nH]c(C(=O)OCC(=O)N(CC(C)C)c2c(N)n(Cc3ccccc3)c(=O)[nH]c2=O)c1C	?	-35%[46.1 µM]	10%	23	-12%	1%
CCOc1ccccc1NC(=O)c1nc(S(=O)(=O)Cc2ccccc2)ncc1Cl	?	.	.	-109*	32µM*	-1%
COc1ccc([C@H]2/C=C\CN(C(=O)CC(C)(C)C)[C@@H](C)C(=O)N2Cc2ccc(F)cc2)cc1	5%	.	.	-60*	?	.
CC(C)=C1CCC(C)CC1=NNC(N)=S (stereo not given)	?	?	-13%	-15	?	.
O=S(=O)(c1ccc(F)cc1)N1CCCC1	-5%	1%	-9%	4	-19%	2%
CCN(CC)Cc1c(O)ccc2c(=O)c(Oc3ccccc3OC)coc12	6%	0%	12%	-61*	-14%	9%
